From PubChem
Shown are actives, neighbours in structure and some others; about 3.3% of the full set was active somewhere.
GAA850 FXN act: activators of GAA850 frataxin (FXN) promoter; HEK293 lucGAA850 FXN promoter luciferase reporter, 24 h; percent of 10 µM SAHA response; activation, % at 6 µM; 360,000 compounds, 0.56% hits;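 active = activation above the average of all compounds screened plus 3 SD, cutoff fixed separately per campaign, cut at about 7.5% in these data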
Statin myotox sup: suppression of simvastatin myotoxicity | C2C12 myotubes + simvastatin, ATP luminescence, 48 h; scaled: DMSO 0, geranylgeraniol control 100 | rescue of ATP level, % at 7.49 µM | 330,000 compounds, 0.78% hits | AID 602340;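 active = mean ATP rescue above about 67%, or every replicate alone reaching that limit, limit read from the data, passing the limit was not always enough; inconclusive = no clear call, values can overlap the other calls; inactive = mean under the limit and some replicate under it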;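 also: myotubes were challenged with 10 µM simvastatin during compound exposure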
MITF TRPM1 HTS: activators of MITF-driven TRPM1 promoter activity in SK-MEL-5 cells | activation, % at 12.5 µM | 300,000 compounds, 0.75% hits | AID 588334 | SK-MEL-5 TRPM1-promoter luciferase, 24 h; % of positive control, neutral wells = 0;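 active = mean activation of at least 80% with every replicate also reaching 80%; inconclusive = mean reaches 80% but some replicate falls short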
Wnt bcat act: activates Wnt/beta-catenin signaling in a reporter cell assay | activator, plate reader | activation, % at 9.35 µM | 300,000 compounds, 1.2% hits | AID 743398; in the data active = activation above about 30%, passing the limit was not always enough; inconclusive = no clear call, values can overlap the other calls
esBAF inh: blocks esBAF chromatin remodeling in mouse ES cells. Bmi1-luciferase knock-in reporter, 24 h; 100% = twice the neutral-well signal. reporter increase, % at 12.5 µM. 350,000 compounds, 2% hits. AID 602393; in the data active = activation above about 40%; inconclusive = no clear call, values can overlap the other calls;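 also: a rise in the Bmi1 reporter signal indicates esBAF inhibition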
GAA30 FXN cntr: counter-screen for GAA850 frataxin promoter activators: GAA30 promoter activation; HEK293 lucGAA30 FXN promoter luciferase, 24 h; DMSO = 0%, 5 µM ipriflavone = 100%; activation, % at 6 µM; 1,900 compounds, 66% hits; shares compounds with GAA850 FXN act;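 active = mean activation above the mean of solvent-only control wells plus 3 SD, cut at about 22% in these data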;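 also: counterscreen of GAA850 promoter hits where activity marks nonselective or luminescence artifacts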
GAA850 confirm: confirmation of GAA850 frataxin (FXN) promoter activators | HEK293 lucGAA850 FXN promoter luciferase reporter, 24 h; 100% = activation by SAHA | activation, % at 6 µM | shares compounds with GAA850 FXN act | 1,900 compounds, 86% hits;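 active = mean activation above a set limit taken from the primary screen, cut at about 8% in these data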
esBAF Ring1 qPCR: esBAF inhibition confirmed by Ring1 de-repression; mouse ESC E14, Ring1 mRNA RT-qPCR fold change; 550 tested, under 10 active; shares compounds with esBAF inh; fold change at 33 µM;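 active = Ring1 gene expression raised more than 2-fold over untreated cells in both replicates at either tested dose; inconclusive = only one replicate above 2-fold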;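 also: Ring1 transcript normalised to actin housekeeping signal by TaqMan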
Fgf4 repress: confirmation of esBAF inhibitors: Fgf4 repression in mouse ESCs. shares compounds with esBAF inh. mouse ESC E14, Fgf4 mRNA qPCR fold change; active compounds read low. Fgf4 expression fold change at 33 µM. 550 compounds, 4% hits. AID 743177;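 active = Fgf4 expression under 0.8 fold of control in both repeat measurements at one or both tested doses; inconclusive = under 0.8 fold in just a single repeat measurement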;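 also: Fgf4 transcript normalised to actin in duplex TaqMan qPCR; cells exposed to compound for 24 h before lysis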
esBAF Bmi1 qPCR: esBAF inhibition confirmed by Bmi1 de-repression. shares compounds with esBAF inh. mouse ESE14 ES cells, Bmi1 mRNA qPCR fold; active compounds read high. fold change at 33 µM. 550 tested, under 10 active. AID 743180;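 active = Bmi1 expression fold change above 6 at either tested concentration, seen in replicate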;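 also: higher fold means more Bmi1 de-repression and stronger esBAF inhibition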
A549 cytotox: kills or reduces viability of A549 cells; shares compounds with esBAF inh; A549 cytotoxicity, plate reader; cell viability change % (negative = cytotoxic), % at 25 µM, hits read low; 550 tested, under 10 active; AID 743188; call rule not given here
HepG2 cytotox SP: kills or reduces viability of HepG2 cells; 550 compounds, 4% hits; shares compounds with esBAF inh; AID 743189; HepG2 cytotoxicity, plate reader; active compounds read low; activity change, negative = inhibition, % at 25 µM; in the data active = activity change below about -50%
HEK293 cytotox SP: kills or reduces viability of HEK293 cells; AID 743190; shares compounds with esBAF inh; activity change, negative = inhibition, % at 25 µM, hits read low; HEK293 cytotoxicity, plate reader; 550 compounds, 3% hits; in the data active = activity change below about -38%, passing the limit was not always enough
Of the large screens only hits and unclear results are named; the others gave an inactive call (follow-up assays come after a bar, where shown).

c1ccc(Nc2ccc3ccccc3c2)cc1	MITF TRPM1 HTS 95, esBAF inh 74 | esBAF Ring1 qPCR inactive | Fgf4 repress inconclusive | esBAF Bmi1 qPCR inactive | A549 cytotox inactive | HepG2 cytotox SP inactive | HEK293 cytotox SP inactive
CC=Cc1ccc2n(c1=O)C[C@@H]1[C@@H](CO)[C@H](C(=O)OC)[C@H]2N1CC1CCCCC1 (mixture of isomers)	none (no result: GAA850 FXN act, MITF TRPM1 HTS, Wnt bcat act)
O=c1[nH]cnc2nc(-c3ccc(N(CCCl)CCCl)cc3)[nH]c12	GAA850 FXN act 9.0, esBAF inh 74 | GAA30 FXN cntr 91 | GAA850 confirm 56 | esBAF Ring1 qPCR inactive | Fgf4 repress inactive | esBAF Bmi1 qPCR inactive | A549 cytotox -54 | HepG2 cytotox SP inactive | HEK293 cytotox SP -37
COC(=O)[C@H]1[C@H](CO)[C@H]2Cn3c(ccc(C4=CCCCC4)c3=O)[C@@H]1N2CCc1ccccc1	none (no result: GAA850 FXN act, MITF TRPM1 HTS, Wnt bcat act)
COc1ccc(-c2ccc3n2Cc2cnnn2-c2ccccc2-3)cc1	esBAF inh 82 | esBAF Ring1 qPCR inactive | Fgf4 repress inactive | esBAF Bmi1 qPCR inactive | A549 cytotox inactive | HepG2 cytotox SP inactive | HEK293 cytotox SP inactive
c1ccc(CCc2ccc3n2Cc2cnnn2-c2ccccc2-3)cc1	none
